Source: PubChem BioAssay (NCATS)
Inconclusive results are not listed. Calls of active or inactive are those of the source. Calls follow the shape of the full dose curve.

assay: qHTS Assay for Lipid Storage Modulators (AID 1519); conditions: Drosophila S3 cells, BODIPY lipid droplet/cell ratio, laser cytometry; at 57.5 µM (top of the series); cells loaded with oleic acid
How it was run: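 Cells seeded at 5,000 per well were treated with compounds over a concentration series and loaded with oleic acid (400 uM, as added). Lipid droplet fluorescence (488 nm excitation, 500-530 nm channel) was read by laser-scanning cytometry and normalized to 20 uM Triacsin C.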
% is scaled to controls: 0 for no effect and ±100 for the full control effect.

Row | SMILES | activity change, negative = inhibition
1 | CC(=O)N1CCC2(CC1)CN(Cc1ccccc1)C2 | -0.469% (inactive)
2 | Cn1cccc1C(=O)N1CCC2(CCN(C(=O)Nc3cccc(F)c3)CC2)CC1 | 6.54% (inactive)
3 | COCC(=O)N1CCC2(CC1)CCN(C(=O)Nc1ccc(OC)cc1)CC2 | 4.36% (inactive)
4 | COC(=O)N1CCC[C@@]2(CCN(c3ccncc3)C2)C1 | 4.92% (inactive)
5 | COC(=O)N1CCC2(CCN(C(=O)NC(C)C)CC2)CC1 | 2.86% (inactive)
6 | O=C(Nc1cccc(F)c1)N1CCC2(CCNCC2)CC1 | 2.6% (inactive)
7 | O=S(=O)(c1ccccc1)N1CCC2(CCN(C(c3ccccc3)c3ccccc3)CC2)CC1 | 6.93% (inactive)
8 | CC(C)NC(=O)N1CC[C@@]2(CCCN(C(=O)c3cccn3C)C2)C1 | 3.5% (inactive)
9 | CS(=O)(=O)N1CCC2(CCN(c3ccccc3)CC2)CC1 | 5.49% (inactive)
10 | CC(C)NC(=O)N1CC[C@@]2(CCCN(C(=O)Oc3ccccc3)C2)C1 | 1.37% (inactive)
11 | COc1ccc(NC(=O)N2CC[C@@]3(CCCNC3)C2)cc1 | -2.79% (inactive)
12 | O=C(c1ccncc1)N1CCC2(CC1)CN(c1ncccn1)C2 | 0.437% (inactive)
13 | COc1ccc(NC(=O)N2CC3(CCN(C(=O)c4cccn4C)CC3)C2)cc1 | 6.73% (inactive)
14 | COC(=O)N1CCC2(CC1)CN(C(=O)Nc1ccccc1)C2 | 5.14% (inactive)
15 | COc1ccccc1CN1CC[C@@]2(CCCN(C(=O)c3c(C)noc3C)C2)C1 | 6.24% (inactive)
16 | CC(=O)N1CCC[C@@]2(CCN(Cc3ccccc3)C2)C1 | 6.41% (inactive)
17 | O=C(c1csnn1)N1CCC2(CCCN(Cc3cc(C(F)(F)F)cc(C(F)(F)F)c3)C2)CC1 | -5.5% (inactive)
18 | CS(=O)(=O)N1CCC2(CC1)CN(C(=O)Nc1ccccc1)C2 | 4.59% (inactive)
19 | O=C(Nc1cccc(F)c1)N1CCC2(CC1)CCN(C(=O)c1csnn1)CC2 | 5.59% (inactive)
20 | COCC(=O)N1CCC2(CCCN(C(=O)Nc3cccc(F)c3)C2)CC1 | 7.2% (inactive)

Row | SMILES | activity change, negative = inhibition
21 | COc1ccc(NC(=O)N2CCC3(CC2)CCN(C(=O)c2cnccn2)CC3)cc1 | 7.44% (inactive)
22 | O=C(Nc1ccccc1)N1CCC2(CC1)CCN(C(=O)c1csnn1)CC2 | 4.48% (inactive)
23 | COC(=O)N1CCC[C@@]2(CCN(C(=O)Nc3ccccc3)C2)C1 | 3.74% (inactive)
24 | COc1ccc(C(=O)N2CCC3(CCCN(Cc4ccncc4)C3)CC2)cc1 | 3.4% (inactive)
25 | O=C(c1cc(C(F)(F)F)cc(C(F)(F)F)c1)N1CCC[C@@]2(CCN(Cc3ccncc3)C2)C1 | 7.2% (inactive)
26 | COc1ccc(NC(=O)N2CC3(CCN(C(=O)c4c(C)noc4C)CC3)C2)cc1 | 4.67% (inactive)
27 | O=C(Nc1ccccc1)N1CCC2(CC1)CCN(C(=O)c1cnccn1)CC2 | 6.14% (inactive)
28 | COC(=O)N1CCC2(CC1)CN(c1cccc(-c3ccccc3)c1)C2 | 4.36% (inactive)
29 | COCC(=O)N1CCC[C@@]2(CCN(c3ncccn3)C2)C1 | -2.11% (inactive)
30 | O=C(Nc1cccc(F)c1)N1CC2(CCN(C(=O)c3csnn3)CC2)C1 | 5.27% (inactive)
31 | COCC(=O)N1CCC2(CC1)CN(C(=O)Nc1cccc(C#N)c1)C2 | 1.93% (inactive)
32 | CC(C)NC(=O)N1CCC2(CC1)CCN(S(C)(=O)=O)CC2 | -0.0632% (inactive)
33 | O=C(c1csnn1)N1CCC2(CC1)CN(c1ccncc1)C2 | 0.619% (inactive)
34 | COCC(=O)N1CCC2(CC1)CCN(C(=O)Nc1cccc(F)c1)CC2 | 0.649% (inactive)
35 | O=C(c1cnccn1)N1CCC2(CCN(Cc3nccs3)CC2)CC1 | 2.95% (inactive)
36 | CC(=O)N1CCC2(CC1)CN(c1ccncc1)C2 | 2.66% (inactive)
37 | CS(=O)(=O)N1CCC2(CCN(C(=O)Nc3cccc(F)c3)CC2)CC1 | 4.55% (inactive)
38 | O=C(Nc1ccccc1)N1CC[C@@]2(CCCN(C(=O)c3ccco3)C2)C1 | 0.607% (inactive)
39 | CS(=O)(=O)N1CCC[C@@]2(CCN(C(=O)Nc3ccccc3)C2)C1 | 0.904% (inactive)
40 | Cc1noc(C)c1C(=O)N1CCC[C@@]2(CCN(C(=O)NC(C)C)C2)C1 | 3.68% (inactive)
